# Test results as given in PubChem BioAssay.
# “And” between values parts separate entries of the source, which are not always exact repeats. Identical values can stand only once. The source made the active and inactive calls.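 Rule for the calls, unless noted: active = inhibition of the reporter signal at or above 50%; inactive = inhibition below 50%.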
# Assay: inhibitors of Sendai virus-induced IRF3 signaling, primary screen, TLR/RLR signaling modifier project, cell-based, Sendai virus stimulus, luciferase, 10K MLSCN set (AID 602276;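 active = inhibition at or above 50% at 10 µM; inactive = inhibition below 50%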;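 note: firefly luciferase from ISG56 promoter only with Renilla not read in this screen; 0% = Sendai virus plus DMSO and 100% = medium plus DMSO without virus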)
# Conditions: HEK293 RL24 IRF3 luciferase reporter, at 10 µM, active compounds read high
row,SMILES,inhibition
1,O=C1CC[C@@]2(O)[C@H]3Cc4ccc(O)c5c4[C@@]2(CCN3CC2CC2)[C@H]1O5,10.3% (inactive)
2,CCCC(C)(COC(N)=O)COC(=O)NC(C)C (stereo not given),3.15% (inactive)
3,COc1ccc(Cc2nccc3cc(OC)c(OC)cc23)cc1OC,-5.8% (inactive)
4,C[N+]1(C)[C@@H]2CC[C@H]1CC(OC(=O)C(CO)c1ccccc1)C2 (stereo not given in full),13.4% (inactive) and 12.2% (inactive)
5,CC[C@@H]1C(=O)OC[C@@H]1Cc1cncn1C,18.4% (inactive) and -3.13% (inactive)
6,c1ccc2c(c1)OCC(C1=NCCN1)O2 (stereo not given),-8.86% (inactive)
7,O=C(COc1ccc2ccccc2c1)N1CCN(C2CCN(Cc3ccccc3)CC2)CC1,8.43% (inactive)
8,C[C@]12CCC(=O)C=C1CC[C@@H]1[C@@H]2CC[C@]2(C)C(=O)CC[C@@H]12,5% (inactive)
9,CN(C)[C@@H]1C(=O)C(C(N)=O)=C(O)[C@@]2(O)C(=O)C3=C(O)c4c(O)cccc4[C@@](C)(O)[C@H]3[C@H](O)[C@@H]12,-6.24% (inactive)
10,O=c1[nH]c2ccccc2n1CCCN1CCC(n2c(=O)[nH]c3cc(Cl)ccc32)CC1,7.67% (inactive)

# Assay: inhibitors of poly I:C-induced TLR3 signaling, primary screen, cell-based, poly I:C stimulus, luciferase, 10K MLSCN set (AID 602277)
# Conditions: HEK293-TLR3 RL24 IRF3 luciferase reporter, at 10 µM, active compounds read high
row,SMILES,inhibition
1,O=C1CC[C@@]2(O)[C@H]3Cc4ccc(O)c5c4[C@@]2(CCN3CC2CC2)[C@H]1O5,48.8% (inactive)
2,CCCC(C)(COC(N)=O)COC(=O)NC(C)C (stereo not given),14.5% (inactive)
3,COc1ccc(Cc2nccc3cc(OC)c(OC)cc23)cc1OC,-3.94% (inactive)
4,C[N+]1(C)[C@@H]2CC[C@H]1CC(OC(=O)C(CO)c1ccccc1)C2 (stereo not given in full),35.7% (inactive) and 30.4% (inactive)
5,CC[C@@H]1C(=O)OC[C@@H]1Cc1cncn1C,19% (inactive) and 27% (inactive)
6,c1ccc2c(c1)OCC(C1=NCCN1)O2 (stereo not given),10.1% (inactive)
7,O=C(COc1ccc2ccccc2c1)N1CCN(C2CCN(Cc3ccccc3)CC2)CC1,-13.3% (inactive)
8,C[C@]12CCC(=O)C=C1CC[C@@H]1[C@@H]2CC[C@]2(C)C(=O)CC[C@@H]12,31.7% (inactive)
9,CN(C)[C@@H]1C(=O)C(C(N)=O)=C(O)[C@@]2(O)C(=O)C3=C(O)c4c(O)cccc4[C@@](C)(O)[C@H]3[C@H](O)[C@@H]12,5.5% (inactive)
10,O=c1[nH]c2ccccc2n1CCCN1CCC(n2c(=O)[nH]c3cc(Cl)ccc32)CC1,18.2% (inactive)
